Measurements taken from the supplement of paper PMC9023506.
Where a name gives a salt, the structure may show the parent alone.

system: Danio rerio larvae (5 dpf); assay: optomotor response to fast red moving lines, difference vs DMSO (percentage points (treated minus DMSO)); higher = more of the behaviour than the DMSO vehicle control; conditions: 10 µM; exposure time: 3 h pre-incubation + 3 h imaging
Procedure: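 5-dpf wild-type zebrafish larvae were imaged in 96-well plates. They were treated with 190 Tocris FDA-approved drugs at 10 µM (1 µl/ml DMSO) for 3 h before and 3 h during imaging at 28.5 °C, 48 larvae per drug. Automated image analysis gave % time moving and optomotor responses. Values are drug group mean minus DMSO vehicle mean (n=844), in percentage points, for 10 behaviours.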

Row | Compound | optomotor response
1 | Cc1cccc(C)c1OCC(C)N (stereo not given) [Mexiletine hydrochloride] | 0.599
2 | CCOC(=O)[C@H](CCc1ccccc1)N[C@@H](C)C(=O)N1[C@H](C(=O)O)C[C@@H]2CCC[C@@H]21 [Ramipril] | -1.3
3 | CC/C(=C(\c1ccccc1)c1ccc(OCCN(C)C)cc1)c1ccccc1 [Tamoxifen citrate] | -8.84
4 | CC(c1cc2ccccc2s1)N(O)C(N)=O (stereo not given) [Zileuton] | -16.8
5 | C[C@H]1C[C@@H]2[C@H]([C@@H](O)C[C@@]3(C)[C@H]2CC[C@]3(O)C(=O)CO)[C@@]2(C)C=CC(=O)C=C12 [Methylprednisolone] | -4.16
6 | CC(C)c1ccc2oc3nc(N)c(C(=O)O)cc3c(=O)c2c1 [Amlexanox] | -1.36
7 | CN(CCOc1ccc(NS(C)(=O)=O)cc1)CCc1ccc(NS(C)(=O)=O)cc1 [Dofetilide] | 2.79
8 | C[C@]12CC[C@@H]3c4ccc(O)cc4C[C@@H](CCCCCCCCC[S+]([O-])CCCC(F)(F)C(F)(F)F)[C@H]3[C@@H]1CC[C@@H]2O (stereo not given in full) | 3.52
9 | CCCCc1nc(Cl)c(CO)n1Cc1ccc(-c2ccccc2-c2nnn[nH]2)cc1 [Losartan potassium] | -3.43
10 | CC(=O)S[C@@H]1CC2=CC(=O)CC[C@]2(C)[C@H]2CC[C@@]3(C)[C@@H](CC[C@@]34CCC(=O)O4)[C@H]12 [Spironolactone] | -11.3
11 | OC(c1cc(C(F)(F)F)nc2c(C(F)(F)F)cccc12)C1CCCCN1 (stereo not given) [Mefloquine hydrochloride] | -3.95
12 | Cc1nnc(C(C)C)n1C1C[C@H]2CC[C@@H](C1)N2CC[C@H](NC(=O)C1CCC(F)(F)CC1)c1ccccc1 (stereo in doubt) [Maraviroc] | 6.43
13 | Cc1cccc(CN2CCN(C(c3ccccc3)c3ccc(Cl)cc3)CC2)c1 (stereo not given) [Meclizine dihydrochloride] | -10.8
14 | COc1ccc(Cl)cc1C(=O)NCCc1ccc(S(=O)(=O)NC(=O)NC2CCCCC2)cc1 [Glibenclamide] | -19.5
15 | Clc1ccc(COC(Cn2ccnc2)c2ccc(Cl)cc2Cl)c(Cl)c1 (stereo not given) [Miconazole nitrate] | -18.6
16 | CC1(C)O[C@@H]2[C@@H](CO[C@@]3(COS(N)(=O)=O)OC(C)(C)O[C@@H]23)O1 [Topiramate] | -10.6
17 | CC(C)(C#N)c1cc(Cn2cncn2)cc(C(C)(C)C#N)c1 [Anastrozole] | -1.59
18 | N#Cc1ccc2[nH]cc(CCCCN3CCN(c4ccc5oc(C(N)=O)cc5c4)CC3)c2c1 [Vilazodone hydrochloride] | -38.2
19 | Clc1ccc2nsnc2c1NC1=NCCN1 [Tizanidine hydrochloride] | 4.15
20 | O=C1CCc2ccc(OCCCCN3CCN(c4cccc(Cl)c4Cl)CC3)cc2N1 [Aripiprazole] | 7.59

Row | Compound | optomotor response
21 | COCCCOc1cc(C[C@@H](C[C@H](N)[C@@H](O)C[C@H](C(=O)NCC(C)(C)C(N)=O)C(C)C)C(C)C)ccc1OC [Aliskiren hemifumarate] | 2.22
22 | CC1=Nc2ccc(Cl)cc2S(=O)(=O)N1 [Diazoxide] | -1.95
23 | Clc1ccccc1C(c1ccccc1)(c1ccccc1)n1ccnc1 [Clotrimazole] | 17.9
24 | NC(=O)c1ncn([C@@H]2O[C@H](CO)[C@@H](O)[C@H]2O)n1 [Ribavirin] | 0.429
25 | CCCCCCCN(CC)CCCC(O)c1ccc(NS(C)(=O)=O)cc1 (stereo not given) [Ibutilide hemifumarate] | 3.06
26 | CNCc1ccc(-c2[nH]c3cc(F)cc4c3c2CCNC4=O)cc1 [Rucaparib camsylate] | 3.57
27 | C[C@H]1O[C@H](O[C@H]2[C@H](O)[C@@H](O)[C@@H](O[C@H]3[C@H](O)[C@@H](O)C(O)O[C@@H]3CO)O[C@@H]2CO)[C@H](O)[C@@H](O)[C@@H]1N[C@H]1C=C(CO)[C@@H](O)[C@H](O)[C@H]1O (stereo not given in full) [Acarbose] | 12.4
28 | CCCCCOC(=O)Nc1nc(=O)n([C@@H]2O[C@H](C)[C@@H](O)[C@H]2O)cc1F [Capecitabine] | 5.07
29 | COc1ccccc1OCC(O)CN1CCN(CC(=O)Nc2c(C)cccc2C)CC1 (stereo not given) [Ranolazine dihydrochloride] | 9.26
30 | CC1CNc2c(cccc2S(=O)(=O)N[C@@H](CCCNC(=N)N)C(=O)N2CC[C@@H](C)C[C@@H]2C(=O)O)C1 (stereo not given in full) [Argatroban] | -3.36
31 | Cc1c(-c2ccc(O)cc2)n(Cc2ccc(OCCN3CCCCCC3)cc2)c2ccc(O)cc12 [Bazedoxifene acetate] | 0.818
32 | O=C(NCC1CCCCN1)c1cc(OCC(F)(F)F)ccc1OCC(F)(F)F (stereo not given) [Flecainide acetate] | 1.94
33 | C#CCN[C@@H]1CCc2ccccc21 [Rasagiline mesylate] | 0.354
34 | COc1c(C)c2c(c(O)c1C/C=C(\C)CCC(=O)O)C(=O)OC2 [Mycophenolic acid] | 10.7
35 | COC(=O)C1=C(C)NC(C)=C(C(=O)OC(C)C)C1c1cccc2nonc12 (stereo not given) [Isradipine] | -16.6
36 | COc1cc2nc(N3CCN(C(=O)c4ccco4)CC3)nc(N)c2cc1OC [Prazosin hydrochloride] | 3.73
37 | COc1cc(N)c(Cl)cc1C(=O)NC1CCN(CCCOc2ccc(F)cc2)CC1OC (stereo not given) [Cisapride] | 9.11
38 | O=C(O)c1cc(/N=N/c2ccc(S(=O)(=O)Nc3ccccn3)cc2)ccc1O [Sulfasalazine] | -5.17
39 | N#C[C@@H]1C[C@@H]2C[C@@H]2N1C(=O)[C@@H](N)C12CC3CC(CC(O)(C3)C1)C2 [Saxagliptin hydrochloride] | -7.58
40 | CNS(=O)(=O)Cc1ccc2[nH]cc(CCN(C)C)c2c1 [Sumatriptan succinate] | -17.2
